The list is not random: actives were taken first. Their share in the collection is about 13%.
Pf growth 96h: inhibits malaria parasite growth, 96 h; P. falciparum luciferase reporter growth, 96 h; Potency, µM (doses to about 28.7 µM), most hits filed as inhibitors; 320,000 tested, 6.9% active
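Parasite growth measured via integrated firefly luciferase reporter in P. falciparum. Infected erythrocytes at 2% hematocrit, 0.05% parasitemia final were treated 96 hours at 37 C under 5% CO2, and luminescence was read.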
HCMV antiviral: human cytomegalovirus inhibition; activity change, negative = inhibition, % at 57.5 µM; 410,000 tested, 4.5% active; HFF cells, HCMV-luciferase reporter, 72 h; active compounds read low; in the data active means activity change below about -60%; inconclusive means no clear call, values can overlap the other calls; inactive means above about -39%
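Compounds were evaluated in HFFs infected with an HCMV luciferase reporter virus (MOI 1 PFU/cell). Luciferase in lysates collected 72 h post infection served as the replication measure.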
HCV inhibitor: inhibitors of hepatitis C virus infection; Huh7.5.1 HCVcc-Cre infection, luciferase reporter, 44 h; Potency, µM (highest dose often 41.8 µM), hits mostly inhibitors; 340,000 tested, 3.4% active
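Cells seeded at 1,000/well and cultured 4 h, then compounds added followed by HCVcc-Cre virus (~0.5 moi). After 44 h further culture, luciferase substrate was added, plates held 15 min at room temperature, and luminescence read for 15 sec.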
Pf growth 48h: P. falciparum growth inhibition at 48 hours (one generation) | P. falciparum luciferase growth in erythrocytes, 48 h | Potency, µM (top dose mostly 28.7 µM), most hits filed as inhibitors | 310,000 tested, 5.9% active
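Luciferase-expressing parasites in RBCs, 2% Hct / 0.1% parasitemia final; RPMI 1640 + 0.5% Albumax; 37 C, 5% CO2, one generation; luminescence read-out, lower signal = inhibition.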
A number is an active result; – = inactive; ? = inconclusive; · = no result given; [ ] = dose if it differs, or a comment. Unless noted, the call rests on the fitted dose curve; in most records, active means well fitted inhibition curve with a large enough effect; inconclusive means small, poorly fitted or top-dose-only effect, or another doubt; inactive means no such curve, though single readings can be large or run the other way.

SMILES	Pf growth 96h	HCMV antiviral	HCV inhibitor	Pf growth 48h
CC(=O)c1ccc(-c2nc3c4ccccc4ccn3c2C(C)=O)o1	–	-64.7	–	–
O=c1c(-c2ccccc2)c(O)c2ccccc2n1-c1ccccc1	–	-64	–	–
COc1ccccc1C(=O)O/N=C(/c1ccncc1)c1ccc([N+](=O)[O-])cc1	5.2µM	–	–	?
CCOC(=O)c1c(S(=O)(=O)N2CCC(C(=O)N3CCN(c4cccc(C)c4C)CC3)CC2)c(C)n(C)c1C	·	–	·	·
CC12CC3CC(C)(C1)CC(C(=O)NC1=NCCS1)(C3)C2	11.7µM	–	–	·
CCOC(=O)c1c(C)n(-c2ccccc2)c2ccc(OCCN(C)C)cc12	–	–	16µM	?
O=C(Nc1ccc(Cl)c(Cl)c1)Nc1ccccc1C(=O)O	–	-79	–	–
Cc1ccc(C(CC(=O)N2CCCC2)c2ccccc2)c(O)c1 (centres undefined)	?	?	–	–
CSc1ccc(C2c3[nH]c4ccccc4c3CCN2C(=O)c2cc(C)n(C)n2)cc1 (centres undefined)	–	·	·	?
O=C(COC(=O)c1ccccc1C(=O)N1CCN(c2ccccc2)CC1)Nc1ccccc1	–	–	?	4.15µM
CCOc1ccc2oc(C(=O)NC3CC(C)(C)NC(C)(C)C3)c(C)c2c1	–	–	13µM	–
CC(=O)Oc1c(C)c(C)c2c(c1C)CCC(C)(CCCC(C)CCCC(C)CCCC(C)C)O2 (centres undefined)	–	–	–	–
COC(=O)c1ccc(C(=O)OC)c(NC(=O)c2ccc(-c3ccccc3)s2)c1	·	–	·	·
Cc1c(C(=O)OC(C)C)sc(N)c1C(=O)OC(C)C	–	–	?	–
N#CCc1ccc(OCCCN2CCC(C(O)(c3ccccc3)c3ccccc3)CC2)cc1	·	–	·	·
COC(=O)c1ccc(Cl)cc1NC(=O)Nc1nnc(N2CCCC2)s1	·	–	·	·
Cc1ccc(C(=O)OCc2cc3ccccc3[nH]c2=O)cc1	?	–	–	?
Clc1ccccc1CNc1ncnc2c1c(-c1ccccc1)cn2-c1ccccc1	·	–	·	·
Cc1ccc2c(c1)/C(=C/c1ccccc1C)C(=O)N2	–	–	–	–
COc1cc(NC(=O)COc2ccc(Cl)cc2)ccc1-c1cc2ccccc2oc1=O	4.15µM	–	?	?
COc1ccc(S(=O)(=O)N2CCC(n3c(C)nc4cccnc43)CC2)cc1Cl	·	–	·	·
C[n+]1cc(-c2ccccc2)n2c1CCCCC2	1.7µM	·	–	?
CC(=O)c1ccc(NS(=O)(=O)c2cc(-c3cc(C)no3)ccc2C)cc1	·	–	·	·
COc1cc(NC(=O)c2ccccn2)cc(OC)c1OC	–	–	–	–
Cc1cc(=O)n(CC(=O)Nc2ccc([N+](=O)[O-])cc2)c(-n2nc(C)cc2C)n1	·	–	·	·
SMILES	Pf growth 96h	HCMV antiviral	HCV inhibitor	Pf growth 48h
COCCN(C(=O)Cn1c(C(F)(F)F)nc2ccccc21)c1c(N)n(Cc2ccccc2)c(=O)[nH]c1=O	15µM	–	–	?
Cc1ccc(N(CC(=O)N2CC(=O)Nc3ccccc32)S(=O)(=O)c2ccc3c(c2)OCCO3)cc1	?	-63	–	12µM
COc1cccc(-c2nc(N3CCC(C)CC3)c3ccccc3n2)c1O	–	–	?	–
O=C(C1CCCN(S(=O)(=O)c2cccc3cccnc23)C1)N1CCN(c2ccccc2F)CC1 (centres undefined)	14.7µM	–	–	·
CCOC(=O)c1c(CC(C)C)csc1NC(=O)COC(=O)c1cc(OC)c(OC)cc1[N+](=O)[O-]	–	-71	–	–
COc1cc(C(=O)OCC(=O)N2CCCCC2C)cc(NC(=O)c2cccs2)c1OC (centres undefined)	?	?	?	0.12µM
CCCCCCCCCCCCCCCC[N+](C)(C)CCN(Cc1ccc(OC)cc1)c1ncccn1	1.9µM	·	2.8µM	3.7µM
CC1=C(C(=O)OCC2CCCO2)C(c2ccc(C)cc2)C2=C(CCCC2=O)N1 (centres undefined)	?	–	–	–
CCCCNC(=O)C(c1ccc(OCC(=O)OC)c(C(=O)OC)c1)N(CCOC)C(=O)CCCCCN1C(=O)NC(c2ccc(-c3ccccc3)cc2)C(C(=O)OCc2ccccc2)=C1C (centres undefined)	1.65µM	-94.9	·	1.17µM
COc1ccc(Cc2nc3ccc(C(=O)NCCCN4CCN(C)CC4)cc3o2)cc1	·	–	·	·
CCC(=O)Nc1ccc(C(=O)CSc2nnc(-c3ccc(NS(C)(=O)=O)cc3)n2C)cc1OC	0.47µM	–	–	–
CCOC(=O)CNC(=O)CSc1nnc(-c2ccccc2)n1Cc1ccco1	11.7µM	–	–	–
C=CCN(c1ccccc1OC)S(=O)(=O)c1cccc(C(=O)NCc2cccs2)c1	12µM	-63	4.5µM	12µM
CC(C)CCN(CCC(C)C)C/C(O)=C(\C#N)c1nc(-c2ccccc2)cs1	2.6µM	–	?	·
O=C(NCC(c1ccco1)N1CCCC1)c1cc2cc(Cl)ccc2o1 (centres undefined)	9.3µM	–	13µM	?
Cc1ccc2nc(-c3cccc(Br)c3)cc(C(=O)NC3=NCCS3)c2c1	–	?	–	4.7µM
O=C(NC1CCCC1)C(c1ccccc1)n1c(CSCCOc2ccccc2)nc2ccccc21 (centres undefined)	·	–	·	·
COc1ccc(-n2c(Cc3cccn3C)nnc2SCC(=O)Nc2ccc(Cl)cc2)cc1	–	–	–	11.7µM
CCOc1ccc(C(=O)c2ccccc2C(=O)O)cc1OCC	–	–	–	–
CN(C)N1C(N)=C(C#N)C(c2cccnc2)C2=C1CCCC2=O (centres undefined)	13µM	–	–	–
Cc1ccc2oc(=O)n(Cc3ccccc3Cl)c2c1	·	–	·	·
CC(C)(C)c1cc(CP(=O)(c2ccccc2)c2ccccc2)cc(C(C)(C)C)c1O	?	–	16µM	?
Cc1cc(C)c2c(CC(=O)Nc3c(C(=O)Nc4ccc(Cl)cc4)oc4ccccc34)coc2c1	·	–	·	·
CCC1=C(OC(=O)N(CC)CC)N2C(=O)OC(=NCCc3c[nH]c4ccccc34)[C@]2(Cc2ccccc2)[C@H]2C1=CC[C@H]1C(=O)N(CC)C(=O)[C@H]12	13µM	–	?	9.3µM
CN(c1ccc(Cl)cc1)S(=O)(=O)c1nnc(NC(=O)c2ccco2)s1	–	?	–	–
SMILES	Pf growth 96h	HCMV antiviral	HCV inhibitor	Pf growth 48h
CCN(CC)S(=O)(=O)c1ccc2c(c1)N(CC(=O)Nc1ccc(OC)cc1)C(=O)CS2	·	–	·	·
CC(C)c1ccc(NC(=O)N2CCN(S(=O)(=O)c3ccccc3)CC2)cc1	–[5.75 µM]	?	?	?
Cc1nn2c(-c3ccc(S(=O)(=O)N4CCN(CCO)CC4)o3)nnc2c2ccccc12	10µM	–	–	9.3µM
Cc1[nH]n(-c2ccccc2)c(=O)c1C(C[N+](=O)[O-])c1ccc(Br)cc1 (centres undefined)	·	-104.3	–	?
COc1ccc(-c2cc3nc(C)c(CCC(=O)NC4CCCCC4)c(C)n3n2)c(OC)c1	·	–	·	·
O=[N+]([O-])c1cc(S(=O)(=O)N2CCCCCC2)ccc1Cl	–	?	11.2µM	–
CC(C)c1ccc(N2C(=O)CSC23C(=O)N(C)c2ccccc23)cc1 (centres undefined)	·	–	·	·

Bioassay records: PubChem BioAssay, National Center for Advancing Translational Sciences (NCATS)
